Here are results for 67 compounds from ChEMBL document CHEMBL3988442, “University of Dundee, Small-Polar-MMV Screening Library” (2021).

Out of some 38,000 compounds screened, about 1,200 (3.2%) showed an effect of 50% or more. The median lay at about -58%. Only a selection was taken, and strong results are over-represented in it overall.

The assay deals with Plasmodium falciparum. Briefly: Calibr Malaria Delayed Death Assay SOP. The class given is functional, organism-based. Also noted: scale not given: in the data most compounds retested in dose-response had high values. The settings on record: concentration 4.99e-06 (unit not given; other assays of the set use mol/L).
On to `CN1CCC(C(=O)N2CCN(Cc3cccc(Cl)c3)CC2)CC1=O` (configuration not stated), for which the “Percent Effect” value was -101.4%. In the case of `CC(=O)Nc1ccc2nc(CN(C)Cc3noc(C)n3)ccc2c1`, the “Percent Effect” value came out at -81.21%. Turning to `COCC(=O)Nc1ccnn1-c1ccc(Cl)cc1`, the “Percent Effect” value is reported as 67.79%. Turning to `COC(C)Cc1nc(-c2cnn3c(C)cc(C)nc23)no1` (configuration not stated), the “Percent Effect” value is given as -0.05951%.

As for `CCn1cc(CNCC(c2ccc(C)s2)N2CCOCC2)cn1` (configuration not stated), the “Percent Effect” value is 64.77%.

In the case of `O=C(O)CN1CCC(c2ccccc2)C1` (configuration not stated), the “Percent Effect” value is on record as -52.87%. As to `CC(C)Cc1cc(NC(=O)c2cc(Cl)c[nH]2)n(C)n1`, the “Percent Effect” value is reported as 10.73%. In the case of `COCC(=O)N1CCC(Oc2cccc(C)c2)CC1`, the “Percent Effect” value is on record as -129.3%.

As to `CN(C)C(=O)CN1CCc2ncnc(C3CC3)c2CC1`, the “Percent Effect” value is recorded as -29.69%. In the case of `NC(c1ccccc1)c1ccc(OC(F)F)cc1` (configuration not stated), the “Percent Effect” value is on record as 9.975%. On to `Cn1nccc1-c1cnc2n1CCC21CCN(C(=O)C2(C)CC2)CC1`, for which the “Percent Effect” value is -43.4%. Regarding `Cc1ccc(CN2CC[C@@]3(O)CCN(S(=O)(=O)N(C)C)C[C@H]3C2)cc1C`, the “Percent Effect” value is 52.24%. The result for `CC(C)(C)CNCC1(O)CCCN(Cc2ccccc2F)C1=O` (configuration not stated) reads 83.8%; that for `COCCN(c1cc(C)nc2nc(C(F)(F)F)nn12)C1CCCC1`, -69.88%. Regarding `CCC1CN(C(=O)c2ccccc2C(C)=O)CCN1C(C)C` (configuration not stated), the “Percent Effect” value is listed as -70.36%. The figure for `CN1C(=O)C2(CCCN(C(=O)c3ccc(=O)n(C)n3)C2)c2ccccc21` (configuration not stated) is -36.85%. Regarding `Cc1ccc(NC2CCN(C(=O)c3ccc(C#N)cc3)CC2)nn1`, the “Percent Effect” value is reported as -90.82%. With `CC[C@@]1(O)CCN(c2ncc(Cl)cc2F)C[C@H]1O`, the “Percent Effect” value is on record as -98.16%. The result for `COc1ccc(C(C)NCc2cscn2)cc1Cn1cccn1` (configuration not stated) reads 71.39%; that for `CN(C)c1ncccc1CNc1snc(Cl)c1C#N`, -8.92%; that for `Cc1c(C)n(Cc2ccccn2)c2nc3c(c(N)c12)CCCC3`, 45.51%.

Take `CCOc1cccc(C(C)NCc2c(C)nn(C)c2N(C)C)c1` (configuration not stated): the “Percent Effect” value is -4.179%.

As for `CCN(CC)CC1CN(Cc2nccs2)Cc2nccn2C1.O=C(O)C(F)(F)F.O=C(O)C(F)(F)F` (configuration not stated), the “Percent Effect” value is 18.43%.

`O=C(c1ccco1)N1C[C@H]2CN(Cc3cccc(F)c3)C(=O)[C@H]2C1`: the “Percent Effect” value was -97.73%. The figure for `COCCN1CCC(CNC(=O)Nc2ccc(F)c(Cl)c2)C1` (configuration not stated) is -33.14%; for `COCCN1C[C@@H]2[C@@H](OC)CCN(Cc3ccco3)[C@@H]2C1.O=C(O)C(F)(F)F.O=C(O)C(F)(F)F` it is -1.66%; for `CCCc1ccc(C(=O)N2CCc3c(nc(C)nc3N(C)C)C2)cc1` it is -63.88%.

Consider `COc1cccc(CN2CC[C@H]3[C@@H](C2)[C@H](c2ccsc2)CN3C(C)=O)c1`, for which the “Percent Effect” value is given as 52.59%. The figure for `CN(CC1(CO)CCC1)C(=O)c1cc(COc2ccccc2F)[nH]n1` is -88.13%; for `O=S1(=O)CCC(CNS(=O)(=O)N2CCc3ccccc3C2)C1` (configuration not stated) it is -112.5%; for `Cc1ccc(CN2CC[C@H]3OCC[C@@]3(C(=O)N3CCCO3)C2)o1.O=C(O)C(F)(F)F` it is -80.01%. With `CC(C)(O)CSCCNC(=O)c1ccc(F)cc1Cl`, the “Percent Effect” value was -61.07%. As for `CC1(C)CN(C(CNS(C)(=O)=O)c2ccc(Cl)cc2)CCO1` (configuration not stated), the “Percent Effect” value worked out at -25.75%. Regarding `CN(C)c1ccc(C(=O)N2CCCC2c2cnn(C)c2)cn1` (configuration not stated), the “Percent Effect” value was -130.6%.

Take `CN(C)S(=O)(=O)N1CC[C@]2(O)CCN(Cc3cc(F)cc(F)c3)C[C@@H]2C1`: the “Percent Effect” value is recorded as -90.9%. As to `COc1cccc(CN2CCCC2c2cccc(F)c2)c1OC` (configuration not stated), the “Percent Effect” value is 53.66%.

`CN(C)C(=O)Cc1ccc(-c2cccc3c2CCNC3)cc1`: the “Percent Effect” value was -89.76%. Turning to `CCOc1cncc(N2CCN(c3ccccc3F)CC2)n1`, the “Percent Effect” value came out at -93.07%. Regarding `OC(CN1CCC(c2ccn[nH]2)CC1)c1ccc(F)cc1F` (configuration not stated), the “Percent Effect” value came to -72.07%. As to `COc1cc(-c2cc(NC3CCCC3)nc3[nH]ccc23)nc(N)n1`, the “Percent Effect” value was found to be 62.87%. Consider `Cc1nccn1-c1ccc(=O)n(CCNC(=O)c2ccccn2)n1`, for which the “Percent Effect” value is -133.3%. In the case of `COc1ccc(CN2C[C@@H](O)[C@](O)(CNC(=O)c3ccccn3)C2)cc1`, the “Percent Effect” value was -63.46%. The result for `COc1cc(CN2CC(=O)N(c3ccc(C)cc3)CC2C)cc(OC)c1` (configuration not stated) reads 43.44%; that for `COc1cc(C(=O)NCCCO)cc2occc12`, -87.71%; that for `Cl.NC(Cc1nc(-c2ccccc2)no1)c1ccccc1` (configuration not stated), -266.4%. With `NC(=O)CN1CCC(OCc2ccc(Cl)c(Cl)c2)CC1`, the “Percent Effect” value is recorded as 33.26%.

In the case of `CC(=O)N1CCC(C(=O)NCCc2c[nH]c3cc(C)ccc23)CC1`, the “Percent Effect” value was determined as -74.03%.

Consider `COc1ccc(C2CCCCCN2S(N)(=O)=O)cc1` (configuration not stated), for which the “Percent Effect” value was -81.61%. As for `CC(c1ccncc1)N(C)S(C)(=O)=O` (configuration not stated), the “Percent Effect” value is reported as -81.75%. In the case of `Cc1cc(C(=O)N(CCN(C)C)Cc2ccc(Cl)cc2)no1`, the “Percent Effect” value was found to be 51.61%. Take `CCn1ncc(-c2cc(C(F)(F)F)nc(N3CCC(N)CC3)n2)c1C`: the “Percent Effect” value came to 64.36%. As for `COc1ccccc1OC1CN(C(=O)Cc2c(C)nc3ccccn23)C1`, the “Percent Effect” value was -26.12%. In the case of `Cc1nc2c(c(NCC(c3ccccc3C)N(C)C)n1)CCNC2` (configuration not stated), the “Percent Effect” value is recorded as -11.95%. Turning to `O=c1cc(CN(Cc2ccco2)C2CC2)nc2ccc(Br)cn12`, the “Percent Effect” value is on record as -50.29%. Consider `CO[C@H]1CCN(Cc2cnn(C)c2)[C@@H]2CN(Cc3ccncc3)C[C@H]12.O=C(O)C(F)(F)F.O=C(O)C(F)(F)F.O=C(O)C(F)(F)F`, for which the “Percent Effect” value is -72.72%. As to `O=C(C1=CCCC1)N1C[C@@H]2COC[C@]2(COCC2CC2)C1`, the “Percent Effect” value was -77.68%.

Turning to `CN(C)c1nc(N)nc(CN2CCCC(c3ccccc3)CC2)n1` (configuration not stated), the “Percent Effect” value was found to be 53.37%. Consider `O=C(O)C(F)(F)F.O=C(O)C(F)(F)F.c1ccc(CN2CCCC3(CCN(CC4CCCO4)CC3)C2)nc1` (configuration not stated), for which the “Percent Effect” value is 10.98%. On to `CCC(O)Cn1cc(C2=CCN(Cc3cc(O)nc(C)n3)CC2)cn1` (configuration not stated), for which the “Percent Effect” value is -28.24%. Turning to `Cc1ccccc1CN(CCN(C)C)Cc1ccc(S(C)(=O)=O)cc1`, the “Percent Effect” value stood at 79.52%.

`CCOCC1CCN(C(=O)Nc2ccc3c(c2)CCCO3)C1` (configuration not stated): the “Percent Effect” value is recorded as -56.87%. For `Cc1nc(CN2CCCC2c2ccsc2)nc2ccccc12` (configuration not stated), the “Percent Effect” value was 24.09%. For `O=C1NCc2ccc(NC(=O)C3CCCN3c3nccs3)cc21` (configuration not stated), the “Percent Effect” value is on record as -60.91%.

On to `COc1ccc(-n2nnnc2C(C)(C)Nc2ccc(C)cc2C)cc1`, for which the “Percent Effect” value is -134.7%.

`NC(=O)CN(CC(=O)NCc1cccc(Cl)c1)C1CCCC1`: the “Percent Effect” value is on record as -61.22%. On to `CC(Nc1ccc(F)cc1)c1nnnn1-c1ccccc1` (configuration not stated), for which the “Percent Effect” value was -147.9%. For the compound `CC(C)C(=O)N1CCc2c(CN(C)Cc3ccco3)cncc2C1.Cl.Cl`, the “Percent Effect” value was -39.92%.
